Experimental findings from PubChem BioAssay (NCI) are described below.

Structures are written as SMILES. The panel holds about 83,000 compounds, 20% with a hit somewhere; the sample as a whole holds those more often.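 Values shown are percent growth following 48 h exposure of cells in 96-well plates to a single concentration of compound; below 10 was considered active.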 A number with no mark means an inactive call. Active and inactive are the calls of the source.

In one experiment the test system is OVCAR-3 ovarian. The experiment is described as follows: NCI-60 one-dose screen, 48 h (100 = growth as untreated, 0 = no growth, -100 = all killed). Conditions: 10 µM unless noted.
Turning to `NC(N)=Nc1ccc(Oc2cccc(Nc3ccc(Cl)c(C(F)(F)F)c3)c2)cn1`, the growth was -93.8% (active). On to `CCN1CCN(Cc2ccc(C(=O)Nc3ccc(C)c(Oc4ccc(-c5[nH]nc6ncnc(N)c56)cc4)c3)cc2C(F)(F)F)CC1`, for which the growth was 116%.

For the molecule `COc1ccc(NC(=O)Nc2ccc3c(ccn3C(=O)c3cccc(F)c3)c2)cc1`, the growth was 13.5%. Still for that read-out and setting: the figure for `CCn1c(SCC(=O)Nc2cccc(C(=O)/C=C/c3ccccc3Cl)c2)nc2ccccc2c1=O` is 69.1%; for `COc1ccc(-c2nn(-c3ccc(S(C)(=O)=O)cc3)cc2/C=N/O)cc1` it is 122%. As to `NC(N)=Nc1ccc(Oc2ccc(Nc3ccc(Cl)c(C(F)(F)F)c3)cc2)cc1`, the growth was -21.8% (active). Still for that read-out and setting: for `COc1ccc(NC(=O)CSc2nnc(-c3ccc4nc(-c5ccc(OC)c(OC)c5)[nH]c4c3)o2)cc1OC` the value was 108%; for `Cc1ccc(-n2c(/C=C3\C(=O)Nc4ccccc43)ccc2CO)cc1`, 65.4%; for `O=C(NNc1nc2cc(F)ccc2n2c(CO)ccc12)c1cnccn1`, 33.4%.

In the case of `Nc1ccccc1NC(=O)c1ccc(NC(=O)C/C=C/c2cccnc2)cn1`, the growth is 22.7%.

On to `Cn1ccnc1C(=O)/C=C/c1ccc(CNC(=O)c2c(F)c(F)c(F)c(F)c2F)cc1`, for which the growth was 14.8%. The same measure, in the same setting: for `C#C[C@]1(O)CC[C@H]2[C@@H]3CC=C4c5sc(-c6cccc(O)c6)nc5CC[C@]4(C)[C@H]3CC[C@@]21C` the value was -65.3% (active). The same measure, in the same setting: for `COc1cc2c(cc1OC)C(Sc1ccc(F)cc1)c1c(nc(N)c(C#N)c1N)O2` (stereo unspecified) the value was -58.9% (active); for `N#Cc1cn(Cc2ccc(Cl)cc2Cl)c(C(=O)c2ccc(Br)cc2)c1N`, 105%. Turning to `O=C(O)c1ccc(-n2cc(CNc3cc(F)c(F)c(F)c3)c(-c3cccc(F)c3)n2)cc1`, the growth is 96.1%.

For the molecule `CCc1cccc(NC(=O)CNc2cc(S(=O)(=O)N(C)C)cc(C)c2C)c1`, the growth is 112%. Still for that read-out and setting: for `COc1ccc2c(c1)c(-c1cc(N)n3nc(-c4cn(C)c5ccc(OC)cc45)cc3n1)cn2C` the value was 117%; for `C=C(C=O)[C@@H]1CC[C@]2(COC(C)=O)CC[C@]3(C)C(CC[C@@H]4[C@@]5(C)CC[C@H](OC(C)=O)C(C)(C)[C@@H]5CC[C@]43C)[C@@H]12` (stereo partly specified), -71.6% (active).

For the molecule `COc1ccc(-c2nc3ccc(-c4nnc(SCC(=O)Nc5ccc(C(=O)/C=C/c6ccc(Cl)cc6)cc5)o4)cc3[nH]2)cc1`, the growth was 113%. The same measure, in the same setting: for `COc1ccc(/C=C(\C#N)C(=O)N2c3ccccc3Sc3ccc(SC)cc32)cc1F` the value was 93.4%; for `O=C(CNc1nc(-c2cccc([N+](=O)[O-])c2)cs1)Nc1cccc(Cl)c1`, 116%; for `CC1(C)CC[C@]23CC[C@]4(C)[C@H](CC[C@@H]5[C@@]6(C)CCCN(CO)C(C)(C)[C@@H]6CC[C@]54C)[C@H]2[C@H]1OC3`, 66.6%. Still for that read-out and setting: for `C=C(C=O)[C@@H]1CC[C@]2(C)[C@H](CC=C3[C@H]4[C@@H](C)[C@H](C)CC[C@]4(C(=O)OC)CC[C@]32C)[C@@]1(C)CCC#N` the value was -58.2% (active); for `CN(C)C(=O)c1cc(-c2ccc3ncnc(NCc4ccccc4)c3c2)cnc1N`, 85.1%. Still for that read-out and setting: for `O=S(=O)(NCCCNc1nccc(-c2[nH]c(-c3ccccc3)nc2-c2ccc(Cl)c(O)c2)n1)c1cccc2ccccc12` the value was 18.7%. In the case of `Nc1ccccc1NC(=O)c1ccc(NC(=O)C/C=C/c2cccnc2)cc1`, the growth is 33.2%. Same read-out and setting: the figure for `COc1cc(-c2nc(SCCC(C)C)nc(NNC(=O)c3ccncc3)c2C#N)cc(OC)c1OC` is 73.5%; for `O=C(NNc1nc2cc(F)c(F)cc2n2cccc12)c1cnccn1` it is 35.6%.

Another experiment has as its system HS 578T breast. The description is as above. Conditions: 10 µM unless noted.
As for `CN1CCN(Cc2ccc(NC(=O)c3cncc(C#Cc4cnc5ccc(OCC6(C)COC6)nn45)c3)cc2C(F)(F)F)CC1`, the growth is -50.2% (active).

In the case of `CC(=O)c1cc(C(=O)c2ccc(Br)cc2)n2cc(C)cc(C)c12`, the growth was 95.9%.

For the molecule `COC(=O)C[Se]C(=O)Cc1c(C)n(C(=O)c2ccc(Cl)cc2)c2ccc(OC)cc12`, the growth is 29.8%. The same measure, in the same setting: the figure for `N#Cc1cccc(CN2CCC3=C(C2)C(=O)N(Cc2ccc(Cl)cc2)C2=NCCCN23)c1` is 50.5%; for `C=CCn1c(SCC(=O)Nc2ccc(C(=O)/C=C/c3ccc(C)cc3)cc2)nnc1-c1c[nH]c2ccccc12` it is 96.9%. As for `CCCn1cnc2c(c1=N)C(c1ccc(OC)cc1)c1sc3c(CC)cccc3c1O2` (stereo unspecified), the growth was 18.3%. Still for that read-out and setting: for `Cc1ccc(-c2cc3nc(C(Cl)Cl)nc(C)n3n2)cc1` the value was 107%; for `CCOC(=O)C(=O)CC(=O)N1C(=S)NC(=O)C1CC(C)C` (stereo unspecified), 111%.

Regarding `COc1ccc(-c2nc(C(Cl)Cl)nc3cc(-c4ccccc4)nn23)cc1`, the growth is -6.94% (active).

On to `CNC(=O)c1cc(-c2ccc(NS(=O)(=O)c3ccc(C)cc3)cc2)nc2cccnc12`, for which the growth is 104%. On the same count and under the same terms, for `NC(N)=Nc1ccc(Oc2cccc(Nc3ccc(Cl)c(C(F)(F)F)c3)c2)cn1` the value was -2.57% (active); for `CCN1CCN(Cc2ccc(C(=O)Nc3ccc(C)c(Oc4ccc(-c5[nH]nc6ncnc(N)c56)cc4)c3)cc2C(F)(F)F)CC1`, 64.9%; for `COc1ccc(NC(=O)Nc2ccc3c(ccn3C(=O)c3cccc(F)c3)c2)cc1`, 31.6%. Still for that read-out and setting: for `CCn1c(SCC(=O)Nc2cccc(C(=O)/C=C/c3ccccc3Cl)c2)nc2ccccc2c1=O` the value was 92.2%; for `COc1ccc(-c2nn(-c3ccc(S(C)(=O)=O)cc3)cc2/C=N/O)cc1`, 108%; for `NC(N)=Nc1ccc(Oc2ccc(Nc3ccc(Cl)c(C(F)(F)F)c3)cc2)cc1`, 56.1%.

As for `COc1ccc(NC(=O)CSc2nnc(-c3ccc4nc(-c5ccc(OC)c(OC)c5)[nH]c4c3)o2)cc1OC`, the growth is 97.5%.

For the molecule `Cc1ccc(-n2c(/C=C3\C(=O)Nc4ccccc43)ccc2CO)cc1`, the growth is 87.3%. Still for that read-out and setting: the figure for `O=C(NNc1nc2cc(F)ccc2n2c(CO)ccc12)c1cnccn1` is 68.3%; for `Nc1ccccc1NC(=O)c1ccc(NC(=O)C/C=C/c2cccnc2)cn1` it is 24.6%. Same read-out and setting: for `Cn1ccnc1C(=O)/C=C/c1ccc(CNC(=O)c2c(F)c(F)c(F)c(F)c2F)cc1` the value was 86.9%; for `C#C[C@]1(O)CC[C@H]2[C@@H]3CC=C4c5sc(-c6cccc(O)c6)nc5CC[C@]4(C)[C@H]3CC[C@@]21C`, -37.7% (active). On the same count and under the same terms, for `COc1cc2c(cc1OC)C(Sc1ccc(F)cc1)c1c(nc(N)c(C#N)c1N)O2` (stereo unspecified) the value was -4.38% (active). As to `N#Cc1cn(Cc2ccc(Cl)cc2Cl)c(C(=O)c2ccc(Br)cc2)c1N`, the growth is 90%.

For `O=C(O)c1ccc(-n2cc(CNc3cc(F)c(F)c(F)c3)c(-c3cccc(F)c3)n2)cc1`, the growth is 102%. The same measure, in the same setting: for `CCc1cccc(NC(=O)CNc2cc(S(=O)(=O)N(C)C)cc(C)c2C)c1` the value was 97.2%; for `COc1ccc2c(c1)c(-c1cc(N)n3nc(-c4cn(C)c5ccc(OC)cc45)cc3n1)cn2C`, 110%; for `C=C(C=O)[C@@H]1CC[C@]2(COC(C)=O)CC[C@]3(C)C(CC[C@@H]4[C@@]5(C)CC[C@H](OC(C)=O)C(C)(C)[C@@H]5CC[C@]43C)[C@@H]12` (stereo partly specified), -11.6% (active). The same measure, in the same setting: the figure for `COc1ccc(-c2nc3ccc(-c4nnc(SCC(=O)Nc5ccc(C(=O)/C=C/c6ccc(Cl)cc6)cc5)o4)cc3[nH]2)cc1` is 90.6%.

Consider `COc1ccc(/C=C(\C#N)C(=O)N2c3ccccc3Sc3ccc(SC)cc32)cc1F`, for which the growth is 85%. Same read-out and setting: the figure for `O=C(CNc1nc(-c2cccc([N+](=O)[O-])c2)cs1)Nc1cccc(Cl)c1` is 110%; for `CC1(C)CC[C@]23CC[C@]4(C)[C@H](CC[C@@H]5[C@@]6(C)CCCN(CO)C(C)(C)[C@@H]6CC[C@]54C)[C@H]2[C@H]1OC3` it is 91.3%.

As for `C=C(C=O)[C@@H]1CC[C@]2(C)[C@H](CC=C3[C@H]4[C@@H](C)[C@H](C)CC[C@]4(C(=O)OC)CC[C@]32C)[C@@]1(C)CCC#N`, the growth is -14.4% (active). Same read-out and setting: for `CN(C)C(=O)c1cc(-c2ccc3ncnc(NCc4ccccc4)c3c2)cnc1N` the value was 81.8%.

Take `O=S(=O)(NCCCNc1nccc(-c2[nH]c(-c3ccccc3)nc2-c2ccc(Cl)c(O)c2)n1)c1cccc2ccccc12`: the growth is 44%. With `Nc1ccccc1NC(=O)c1ccc(NC(=O)C/C=C/c2cccnc2)cc1`, the growth was 30.3%. `COc1cc(-c2nc(SCCC(C)C)nc(NNC(=O)c3ccncc3)c2C#N)cc(OC)c1OC`: the growth is 8.27% (active). On the same count and under the same terms, the figure for `O=C(NNc1nc2cc(F)c(F)cc2n2cccc12)c1cnccn1` is 75.5%.
